Experimental data taken from PubChem BioAssay AID2315 (National Center for Advancing Translational Sciences (NCATS), 2010).
Screen size: about 290,000 compounds; about 27,000 (9.3%) were called active. Shown is part of a subset that was picked to be rich in actives. A number with no mark means an inactive call. Cut-off read from the data, not from the text of the source: active = inhibition mostly above about 28% (no sharp cut-off); inactive = mostly below about 43%. Where a SMILES comes first, the peptide text is derived from it. [ ]: non-standard residue; d: D form. The star is where a group is joined. ξ: configuration not given here. Cbz = O=C(OCc1ccccc1)*; ξL = CC(C)CC(N)C(=O)O; ξP = O=C(O)C1CCCN1

Assay: A qHTS for Small Molecule Inhibitors of Shiga Toxin; note: 0% is about no effect
Conditions: Vero cells, Shiga toxin protein synthesis inhibition reporter; at 38.7 µM, active compounds read high
Work on `O=c1c(-c2ccccc2)coc2c(CN3CCOCC3)c(O)ccc12` yielded an inhibition of 7.81%.
In the case of `CCN1C(=O)c2cccc3c(S(=O)(=O)Nc4ccccc4O)ccc1c23`, the inhibition is reported as 34.3%.
`COc1ccc(S(=O)(=O)NCC(=O)NCc2cc(=O)n(C)c(=O)n2C)cc1F` gave an inhibition of -4.87%.
Work on `CCC(=O)Nc1ccc(S(=O)(=O)Nc2c(NC)c3ccccc3oc2=O)cc1` yielded an inhibition of 8.69%.
With `Cc1nc2nc(C)c(NS(=O)(=O)c3ccc(C(C)(C)C)cc3)c(=O)n2[nH]1` the inhibition was -4.52%.
`Cc1ccc(CN2C(=O)N/C(=C/c3cc(C)n(-c4ccccn4)c3C)C2=O)cc1` gave an inhibition of 31.1%.
Compound `CCN(CC)C(=O)COc1coc(CN2CCN(Cc3ccccc3)CC2)cc1=O` has an inhibition of -10.1%.
With `COCCCN1C(=O)C(=O)/C(=C(/O)c2ccc(S(=O)(=O)N3CCOCC3)cc2)C1c1ccc(F)cc1` (stereo not given) the inhibition was -3.02%.
Work on `COc1ccc(-c2oc3ncnc(NCCCO)c3c2-c2ccc(OC)cc2)cc1` yielded an inhibition of -19.7%.
In the case of `O=[N+]([O-])c1ccc(N2CCN(c3ccc(F)cc3)CC2)cn1`, the inhibition is reported as 20.3%.
`O=S1(=O)N=C(N(CCO)/N=C/c2ccccc2F)c2ccccc21` showed an inhibition of -5.12%.
With `COC(=O)CSc1nc(C2CC2)nc2ccccc12` the inhibition was -5.63%.
For `COc1cccc(/C=C(/CC(=O)Nc2ccc(N3CCOCC3)cc2)c2nc3ccccc3s2)c1`, the inhibition was 90.3% (active).
With `NNc1nc2c(Cl)cccc2s1` the inhibition was 69.4% (active).
In the case of `COc1ccc(OC)c(CCNC(=O)CCn2ccc3cc(S(=O)(=O)N4CCCC4)ccc32)c1`, the inhibition is reported as 1.48%.
For `O=C(c1ccccc1)c1ccc(OC(=O)N2CCCC2)cc1`, the inhibition was 47.5% (active).
For `O=C(NCC1CCC(C(=O)O)CC1)OCc1ccccc1` (stereo not given), the inhibition was -15.3%.
Work on `O=C(NCCc1cccc(F)c1)C1CCCN(c2nc3ccccc3s2)C1` (stereo not given) yielded an inhibition of -11.7%.
Compound `CC(C)CC(NC(=O)C1CCCN1C(=O)[C@@H](C)NC(=O)OCc1ccccc1)C(=O)NCC(N)=O` (stereo not given in full) (Cbz-[dA][ξP][ξL]G-NH2) has an inhibition of -3.42%.
`CC1CC(C)CN(CCOc2cccc3ccccc23)C1` (stereo not given) showed an inhibition of -12.3%.
For `O=C(c1cc(-c2ccc(F)cc2)on1)N1CCN(c2ccc(F)cc2)CC1`, the inhibition was -1.74%.
`CCN(CC)CCCNC(=O)CCn1nc(-c2ccc(Cl)cc2)ccc1=O` gave an inhibition of -2.08%.
For `CCCCCCC(O)(CCN1CCCCC1)c1ccccc1` (stereo not given), the inhibition was -7.11%.
`COc1cccc(CNC(=O)COc2cc(O)c3c(c2)OC(C)(C)CC3=O)c1` gave an inhibition of 7.09%.
Compound `COC(=O)CSc1ncnc2c1cnn2-c1ccc(C)cc1C` has an inhibition of -5.7%.
In the case of `COc1ccccc1CSc1ncc(-c2ccc([N+](=O)[O-])cc2)[nH]1`, the inhibition is reported as 54.5% (active).
`CCOC(=O)C1(CCOc2ccccc2)CCN(Cc2ccc(C#CCCO)cc2)CC1` gave an inhibition of -10.3%.
With `O=[N+]([O-])c1ccc2c(c1)Nc1nc3ccccc3nc1N2` the inhibition was 119% (active).
`CC/C(=N\NC(=O)c1c(C)nc2ccccn12)c1ccc(Cl)cc1` gave an inhibition of -1.53%.
Work on `Cc1ccc(C)c(S(=O)(=O)Nc2cccc(-n3cnnn3)c2)c1` yielded an inhibition of 23.9%.
For `COc1ccc(S(=O)(=O)N2CCOC2CNC(=O)C(=O)NCc2ccc(F)cc2)cc1` (stereo not given), the inhibition was -3.23%.
`Cc1ccccc1NC(=O)CSc1nc2ccc(Nc3nc(N4CCOCC4)nc(N4CCOCC4)n3)cc2s1` showed an inhibition of 23.8%.
`CCc1nnc(NC(=O)CSCc2cc(=O)n3cc(C)sc3n2)s1` showed an inhibition of 9.5%.
Compound `Cc1cccnc1NC(=O)Cn1c(=O)oc2ccccc21` has an inhibition of 30.2%.
`O=C(CCN1C(=O)[C@H]2CC=CC[C@H]2C1=O)NCc1nc(-c2ccccc2)no1` showed an inhibition of 24.8%.
Work on `COc1cccc(NC(=O)c2ccc(Cn3cc([N+](=O)[O-])cn3)o2)c1` yielded an inhibition of 12.9%.
For `O=C(CCn1c(=S)[nH]c2cc3c(cc2c1=O)OCO3)NCc1ccc(Cl)cc1`, the inhibition was 1.66%.
`CCn1c(=S)sc2c(=O)n(CC(=O)Nc3cccc(Br)c3)c(C)nc21` showed an inhibition of 13.8%.
Work on `COc1cccc(CNC(=O)Cc2csc(Nc3nc(=S)[nH]c4ccccc34)n2)c1` yielded an inhibition of 1.99%.
In the case of `Cc1cc2c(s1)c1cnn(Cc3c(F)cccc3Cl)c(=O)c1n2C`, the inhibition is reported as 12.5%.
Work on `COc1ccc(/C=C/C(=O)Nc2ccc3c(c2)OCCO3)cc1OC` yielded an inhibition of 35.4%.
In the case of `COc1ccc(CNC(=O)c2ccc3oc(C(C)C)nc3c2)cc1`, the inhibition is reported as 51.4% (active).
In the case of `COC(=O)c1ccc(N2CCOCC2)c(NC(=O)c2ccc3c(c2)OCCO3)c1`, the inhibition is reported as 17.9%.
`Cc1ccc(N(Cc2cc(=O)[nH]c3ccccc23)C(=O)CCl)cc1` showed an inhibition of -5.41%.
`CC(C)c1ccc(S(=O)(=O)N2CCC3(CC2)OCCO3)cc1` showed an inhibition of -8.25%.
For `Cc1ccnc(N2C(=O)c3ccccc3C2Nc2ccc3c(c2)OCCO3)c1` (stereo not given), the inhibition was 162% (active).
`Cc1nc2cc3c(cc2s1)OCO3` gave an inhibition of 13.4%.
`COCCNC(=O)c1ccc(S(=O)(=O)c2ccc(Cl)cc2)c(NC(C)=O)c1` showed an inhibition of -11.4%.
`O=C(NNC(=S)Nc1ccc(F)cc1)[C@H]1C[C@@H]1c1ccccc1` gave an inhibition of -8.83%.
`COc1ccccc1NC(=O)Nc1nnc(Cc2ccc(F)cc2)s1` showed an inhibition of 22.5%.
For `Cc1ccc(NC(=O)[C@H](Cc2ccccc2)NC(=O)C2CCNCC2)cc1`, the inhibition was -0.595%.
In the case of `FC(F)(F)c1ccnc(Oc2ccc(C3=NCCS3)cc2)c1`, the inhibition is reported as 64.7% (active).
For `CCCOC(=O)Nc1sc2c(c1C(=O)OCC)CCC2`, the inhibition was -17.5%.
`Cc1ccc(OCC(=O)Nc2ccc(-c3nc4ncccc4o3)cc2)cc1` showed an inhibition of 2.45%.
For `CN1CCN(c2ccc(S(=O)(=O)N3CCCCC3)cc2NC(=O)Cc2ccccc2F)CC1`, the inhibition was -8%.
With `O=C(CN(C(=O)c1csnn1)c1cccc(Cl)c1)NC1CCCC1` the inhibition was 13.6%.
In the case of `Cc1ccc2cc(C)c(N3CCN(c4ccc(F)cc4)CC3)nc2c1`, the inhibition is reported as 27.6%.
In the case of `CC1CCN(S(=O)(=O)c2ccc3[nH]c(=O)ccc3c2)CC1`, the inhibition is reported as -6.16%.
Compound `COc1ccc(CNC(=O)c2cc(=O)c3c(C)cc(C)cc3o2)cc1` has an inhibition of -1.33%.
In the case of `CCc1ccc(Oc2coc3cc(OC(=O)c4cc5ccccc5oc4=O)ccc3c2=O)cc1`, the inhibition is reported as 22.7%.
Work on `Cc1c2cnn(CC(=O)NCCCN3CC(C)CC(C)C3)c(=O)c2c(C)n1Cc1ccc(Cl)cc1` (stereo not given) yielded an inhibition of 10.2%.
`CN(CC(=O)Nc1ccc(N2CCOCC2)cc1)CC(=O)Nc1ccccc1[N+](=O)[O-]` gave an inhibition of -10.3%.
With `COc1ccc(/C=N/NS(=O)(=O)c2ccc(NC(C)=O)cc2)cc1` the inhibition was 24.7%.
With `COc1ccccc1CSc1nc2ccccc2[nH]1` the inhibition was 71.9% (active).
For `CC(=O)Oc1ccc(-c2cccc(C(=O)N3CCCCC3)c2)cc1`, the inhibition was 37.3%.
In the case of `CC(C)c1cc(C(N)=O)c(NC(=O)c2cccc(COc3ccc(Br)cc3)c2)s1`, the inhibition is reported as 199% (active).
Compound `NC(=O)Cn1c(=O)oc2ccccc21` has an inhibition of 18.3%.
In the case of `COc1cccc(/C=C/C(=O)Nc2ccc3c(c2)OCCO3)c1`, the inhibition is reported as 70.9% (active).
`Cc1cnc(CN(C)C(=O)CC2C(=O)NCCN2Cc2cccc(F)c2F)[nH]1` (stereo not given) showed an inhibition of -27.4%.
With `O=C(Nc1ccc(Cl)cc1)OCc1cc(-c2ccccc2)on1` the inhibition was 49.1%.
With `Cc1ccc(-c2ccc(/C=C(\C#N)C(N)=S)o2)c([N+](=O)[O-])c1` the inhibition was 19.2% (active).
In the case of `C=CCN(C(=O)Nc1ccc2c(c1)nc(C)n2C)c1ccccc1`, the inhibition is reported as 46.7% (active).
With `COc1ccc(NC(=O)CCCNC(=O)Cn2cnc3sc4c(c3c2=O)CCCC4)cc1OC` the inhibition was -15.7%.
With `Fc1ccc(-c2ccc(NCCN3CCOCC3)nn2)cc1` the inhibition was 51.7% (active).
Work on `O=C(NCc1ccc(F)cc1)C1CCN(C(=O)Nc2ccc(F)cc2)CC1` yielded an inhibition of -9.53%.
In the case of `O=S1(=O)CCOC[C@H](CC2CCCCC2)N1Cc1ccc(F)cc1`, the inhibition is reported as 19.8% (active).
`CCOC(=O)C1(CCOc2ccccc2)CCN(Cc2cc(OC)c(O)cc2Cl)CC1` gave an inhibition of 21.9%.
Work on `O=C(NC(=O)c1ccccc1)NC(=O)c1ccccc1` yielded an inhibition of -0.343%.
In the case of `C=CCn1c(SCc2ccc(C(=O)NCCO)cc2)nc2ccccc2c1=O`, the inhibition is reported as -5.58%.
With `Cc1ccc(OCCCn2c(=O)oc3ccccc32)cc1` the inhibition was 52.4% (active).
With `COc1ccc(C2=NN(c3ccccc3)C(c3cccs3)C2)cc1` (stereo not given) the inhibition was 3.11%.
`Cc1ccccc1CN(c1ccc(C(=O)NCC2CCCO2)cc1)S(C)(=O)=O` (stereo not given) gave an inhibition of -12.3%.
Work on `CN(Cc1c(F)cccc1Cl)S(=O)(=O)c1cccs1` yielded an inhibition of 20.7%.
For `COc1ccccc1C(=O)N/C(=C/c1ccc2c(c1)OCO2)C(=O)Nc1cccc(C(=O)O)c1`, the inhibition was -9.43%.
With `O=C(NCCCN1CCCCC1)C1CC(=O)N(CCc2ccccc2)C1` (stereo not given) the inhibition was -8.56%.
`O=C(CN(C(=O)c1csnn1)c1ccc(Br)cc1)NC1CCCC1` gave an inhibition of -6.01%.
With `Clc1c(OCCCn2ccnc2)ccc2ccccc12` the inhibition was 17.6%.
For `CCc1nn(CCCC(=O)NC(C)c2ccccc2)c(=O)c2cc3occc3n12` (stereo not given), the inhibition was 11.1%.
With `C=CCOC(=O)C1=C(C)NC(C)=C(C(=O)OCC=C)C1c1cccs1` the inhibition was 86.3% (active).
`CCOc1ccc(C(=O)Nc2ccc(CN3CCOCC3)cc2)cc1Cl` showed an inhibition of 9.47%.
`COc1ccccc1CC(=O)Nc1ccc(S(=O)(=O)N2CCCC2)cc1` showed an inhibition of -2.78%.
Work on `O=C(Cc1nn[nH]n1)NCCC1=CCCCC1` yielded an inhibition of -11.6%.
With `COc1ccc(-c2csc(NC(=O)COC(=O)Cc3ccc(Cl)cc3Cl)n2)cc1` the inhibition was 64% (active).
With `CCC(C)c1ccc(NC(=S)N2CCCC2)cc1` (stereo not given) the inhibition was 68% (active).
With `COc1cc(/C=N/NC(=S)Nc2cccnc2)cc(OC)c1O` the inhibition was -4.42%.
